Screening data (PubChem BioAssay)
PAFAH1B2 inh: PAFAH1B2 (human) inhibition; P68402; recombinant PAFAH1B2, FP-rhodamine activity probe, fluorescence polarization; inhibition, % at 3.39 µM; actives 1.2% (n = 340,000);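 active = inhibition above the mean of all tested compounds plus 3 SD, cut at about 24% in these data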
HTRA1 inh: inhibitors of human serine peptidase HTRA1 | Q92743 | recombinant HTRA1, FP-rhodamine activity-based probe, fluorescence polarization | inhibition, % at 5.96 µM | actives 0.5% (n = 340,000) | AID 504803; in the data active = inhibition above about 36%
DAGLB inh: diacylglycerol lipase beta (human) inhibition | inhibition, % at 5.17 µM | actives 0.059% (n = 340,000) | Q8NCG7 | AID 504411 | HEK293T DAGLB membrane lysate, EnzChek fluorogenic substrate; in the data active = inhibition above about 34%
Target sequence (Q8NCG7 whole entry, looked up): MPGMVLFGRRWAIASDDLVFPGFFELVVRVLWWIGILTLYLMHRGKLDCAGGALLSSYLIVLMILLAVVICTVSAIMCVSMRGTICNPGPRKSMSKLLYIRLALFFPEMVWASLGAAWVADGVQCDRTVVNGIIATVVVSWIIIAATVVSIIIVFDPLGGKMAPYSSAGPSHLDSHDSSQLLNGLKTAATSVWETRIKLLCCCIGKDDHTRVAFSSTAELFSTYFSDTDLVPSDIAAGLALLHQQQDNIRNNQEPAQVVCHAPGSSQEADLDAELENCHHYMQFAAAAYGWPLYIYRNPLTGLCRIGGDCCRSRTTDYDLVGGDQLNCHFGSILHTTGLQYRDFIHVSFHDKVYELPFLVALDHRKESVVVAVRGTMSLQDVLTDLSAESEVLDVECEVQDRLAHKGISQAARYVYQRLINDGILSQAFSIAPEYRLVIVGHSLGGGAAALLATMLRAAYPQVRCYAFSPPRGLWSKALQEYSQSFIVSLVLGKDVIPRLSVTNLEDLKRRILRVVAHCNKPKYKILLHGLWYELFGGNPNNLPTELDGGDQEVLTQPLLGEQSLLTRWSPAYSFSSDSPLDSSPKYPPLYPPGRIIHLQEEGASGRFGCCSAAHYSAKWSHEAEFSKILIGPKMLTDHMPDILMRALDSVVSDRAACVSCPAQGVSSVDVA
PAFAH2 inh: inhibitors of human PAFAH2 | actives 0.99% (n = 340,000) | Q99487 | inhibition, % at 3.39 µM | AID 492956 | recombinant PAFAH2, FP-rhodamine activity probe, fluorescence polarization;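 active = inhibition above the mean over all tested compounds plus 3 SD, cut at about 30% in these data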;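 note: inhibitors block probe labeling of enzyme so polarization drops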
PAFAH1B3 inh: inhibitors of human PAFAH1B3; Q15102; recombinant PAFAH1B3, FP-rhodamine probe, fluorescence polarization; inhibition, % at 3.39 µM; actives 0.28% (n = 340,000); AID 492972;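 active = inhibition above the screen-wide average of all tested compounds plus 3 SD, cut at about 25% in these data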
pPAFAH FP inh: inhibitors of human plasma PAF acetylhydrolase (pPAFAH). Q13093. recombinant pPAFAH, FP-rhodamine probe fluorescence polarization. inhibition, % at 3.39 µM. actives 1.5% (n = 330,000);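 active = inhibition above the mean inhibition across the screen plus 3 SD, cut at about 25% in these data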;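 note: inhibitors block binding of the rhodamine activity-based probe so polarization drops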
HTRA1 conf: HTRA1 (human) inhibition, confirmation; shares compounds with HTRA1 inh; recombinant HTRA1, FP-rhodamine activity-based probe, fluorescence polarization; inhibition, % at 5.96 µM; actives 66% (n = 1,600);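 active = mean inhibition over three repeats above a set limit taken from the earlier primary screen, cut at about 37% in these data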;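 note: inhibitors block probe binding so polarization drops and inhibition rises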
Large screens that a line does not name were inactive (follow-up assays come after a bar, where shown). Sampled rows, rich in hits. Any-hit rate of the full collection: about 2.8%.

Cc1cccc2cc(-c3ccccc3)c(-c3ccccc3)c[n+]12	HTRA1 inh 56.1 | HTRA1 conf 74.1
COc1cc(OC)cc(-c2c(-c3cccs3)c3cc(-c4ccc(SC)cc4)ccc3n2C)c1	none
N#CC1=C(N)NC(SCC(=O)O)=C(C#N)C12CCCC2	none
Oc1c(CN2CCN(c3ccccc3)CC2)cc(Br)c2cccnc12	HTRA1 inh 56.0 | HTRA1 conf 44.0
CCCCC(=O)Nc1ccc(N2CCCC2)cc1	HTRA1 inh 44 | HTRA1 conf 38
O=C(COC(=O)CN1C(=O)COc2ccccc21)NCc1ccc(F)cc1	none
O=C1CCCC2=C1C(c1ccc(O)c(O)c1)Nc1ccc3ncccc3c12 (stereo not given)	HTRA1 inh 40 | HTRA1 conf 67
O=C(NCc1ccccn1)C1Nc2ccc(C(F)(F)F)cc2C2C=CCC12 (stereo not given)	HTRA1 inh 45 | HTRA1 conf inactive
CC(C)(C)CN1CCC(Oc2cccc(C(=O)NCCCOc3cccnc3)c2)CC1	none
Cc1cc(C(=O)NCc2cccs2)ccc1[N+](=O)[O-]	none
CCn1c(CSc2nnc(-c3ccncc3)n2C)nc2cc(C(=O)O)ccc21	PAFAH1B2 inh 36.5, HTRA1 inh 66.0, PAFAH2 inh 48.9, PAFAH1B3 inh 36.2, pPAFAH FP inh 25.9 | HTRA1 conf 55.5
Oc1c(C(Nc2cccc(C(F)(F)F)c2)c2cccnc2)ccc2cccnc12 (stereo not given)	none
COc1ccc(CCNC(=O)COC(=O)COc2ccc(Cl)cc2)cc1OC	none
Cc1c(C(=O)OCC(=O)Nc2ccc(C(=O)N(C)C)cc2)oc2ccccc12	none
COc1ccc(CN2CCCC(C(=O)Nc3cccc(-n4cccn4)c3)C2)c(F)c1 (stereo not given)	none
COCCCOc1cc(NCc2ccccc2)c2ncn(C(C)C)c2c1	none
N#C/C(=C\c1c(F)cccc1Cl)C(=O)NC1CC1	none
CN(CCC#N)C(=O)COC(=O)C1c2ccccc2Oc2ccccc21	none
COc1ccc2sc(-c3ccc(N(C)C)cc3)c(C#CCCO)c2c1	HTRA1 inh 37, pPAFAH FP inh 26 | HTRA1 conf inactive
Cc1ccc(CN2CCC(n3nccc3NC(=O)CCOc3ccccc3)CC2)o1	none
CCCc1cc(-c2n[nH]c(C)c2-c2ccc(C(=O)OCC)o2)c(O)cc1O	none
CN(C)S(=O)(=O)c1cccc2c1C(=O)c1ccccc1C2=O	none
Cc1ccc(C)c(/C=C/C(=O)c2ccccc(=O)c2O)c1	HTRA1 inh 54 | HTRA1 conf 59
CN1CCN(c2cc(-c3cc(O)c4ncccc4c3)ccn2)CC1	HTRA1 inh 47.4 | HTRA1 conf 61.8
Cc1cc(C)cc(C(=O)Nc2ccc(N3CCCC3)cc2)c1	HTRA1 inh 39 | HTRA1 conf inactive
N#Cc1c(N)[nH]c2ccc(Sc3ccccc3)cc12	PAFAH1B2 inh 35, HTRA1 inh 41 (no result: pPAFAH FP inh) | HTRA1 conf inactive
COc1ccc(OC)c(Nc2nc(-c3sc(NC(=O)CC(C)C)nc3C)cs2)c1	HTRA1 inh 37.1, pPAFAH FP inh 30.4 | HTRA1 conf inactive
CCc1nnc(NC(=O)c2ccc(S(=O)(=O)N3CCCC(C)C3)cc2)s1 (stereo not given)	none
CC(=O)NC(c1cccc([N+](=O)[O-])c1)c1ccc2cccnc2c1O (stereo not given)	HTRA1 inh 37 (no result: pPAFAH FP inh) | HTRA1 conf 63
Cc1c(N=C2C=C(Br)C(=O)C(Br)=C2)c(=O)n(-c2ccccc2)n1C	PAFAH1B2 inh 35, HTRA1 inh 57 (no result: pPAFAH FP inh) | HTRA1 conf inactive
CC1(C)CCN2CCC(C)(C)c3c(O)ccc1c32	HTRA1 inh 66 | HTRA1 conf inactive
NC1=C(Cl)C(=O)c2ccccc2C1=O	none (no result: pPAFAH FP inh)
Cc1ccc(NC(=O)COC(=O)Cn2c(C)csc2=O)cc1S(=O)(=O)N1CCOCC1	none (no result: pPAFAH FP inh)
CC1CCCCC1NC(=O)COC(=O)c1c2c(nc3ccccc13)/C(=C\c1ccco1)CC2 (stereo not given)	HTRA1 inh 57 (no result: pPAFAH FP inh) | HTRA1 conf inactive
COc1ccc(CCNC(=O)c2ccc(=O)[nH]c2)cc1	none
CCOc1ccc2[nH]c3ncccc3c(=O)c2c1	none
CC(=O)NC(c1cc(Cl)c2cccnc2c1O)C(C)C (stereo not given)	HTRA1 inh 53 | HTRA1 conf 72
N#CCN(C(=O)COC(=O)CCCNC(=O)c1ccc(Cl)cc1)c1ccccc1	none
CN(C)/C=C/C(=O)c1ccc(Cl)cc1	none
COc1nc(NCCc2ccc(OC)c(OC)c2)nc(Nc2ccccc2)n1	none
CN=c1scc(-c2ccccc2F)n1/N=C/c1ccc(O)c(O)c1O	HTRA1 inh 71.5 (no result: pPAFAH FP inh) | HTRA1 conf 77.3
COc1cc(-c2nc(-c3ccccc3)c(-c3cccs3)[nH]2)cc(OC)c1O	HTRA1 inh 42.6, pPAFAH FP inh 32.4 | HTRA1 conf inactive
Cc1cc(C)n2nc(SCC(=O)c3c(N)n(CC(C)C)c(=O)n(C)c3=O)nc2n1	none
O=C(Oc1c(Cl)cc(Cl)c2cccnc12)c1cccc([N+](=O)[O-])c1	HTRA1 inh 55 | HTRA1 conf 40
CCN1CCN(C(c2cccs2)C(C)NC(=O)NC2CCCCC2)CC1 (stereo not given)	none
c1ccc(-c2nc3cc4ccccc4cc3[nH]2)nc1	HTRA1 inh 55.1 | HTRA1 conf 60.1
CCOC(=O)N1CCN(S(=O)(=O)c2ccc(C(=O)NNc3nc4c(C)cccc4s3)cc2)CC1	HTRA1 inh 48 | HTRA1 conf 168
COc1ccc(OC)c(-c2nn(-c3ccccc3)cc2C(=O)NCC(c2cccs2)N2CCOCC2)c1 (stereo not given)	none
CCCC1=Nc2cc(C(=O)NCCCN3CCOCC3)ccc2Sc2ccccc21	none
CSc1ccccc1NC(=O)C1CCCN(S(C)(=O)=O)C1 (stereo not given)	none
COc1cccc(/C=N/NC(=O)c2c(C)nc3ccc(Br)cn23)c1O	HTRA1 inh 54.4 | HTRA1 conf 52.4
O=c1[nH]c2ccc(Cl)cc2c(-c2ccccc2)c1SC(=S)N1CCCCC1	none
Cc1cccc(NC(=O)Cn2nc(-c3ccco3)ccc2=O)c1C	none
COc1ccc(N(C)S(=O)(=O)c2ccc(Cl)c(C(=O)NNC(=O)c3ccccc3O)c2)cc1	HTRA1 inh 42 (no result: pPAFAH FP inh) | HTRA1 conf inactive
Oc1ccc(NCc2cccc(OCc3ccccc3)c2)cc1	HTRA1 inh 50.5 | HTRA1 conf inactive
O=C(/C=C/c1ccc(O)c(O)c1)OCCc1ccccc1	PAFAH1B2 inh 34, HTRA1 inh 64 | HTRA1 conf 71
COc1ccc(C(=O)COC(=O)c2ccn(C)n2)cc1	none
CC1=C(SCc2ccccc2)C(=O)c2ccccc2C1=O	HTRA1 inh 42, PAFAH2 inh 46, PAFAH1B3 inh 48 (no result: pPAFAH FP inh) | HTRA1 conf 36
Oc1ccc(NCc2cccc(OCc3ccc(F)cc3)c2)cc1	HTRA1 inh 57.8 | HTRA1 conf inactive
Cc1cc(C)c2nc(NNC(=O)c3ccc(S(=O)(=O)N4CCCCC4)cc3)sc2c1	HTRA1 inh 49 | HTRA1 conf inactive
